The list is not random: actives were taken first. Their share in the collection is about 19%.
Pf growth 96h: P. falciparum growth inhibition at 96 hour, primary screen for plastid delayed-death inhibitors. P. falciparum luciferase reporter growth, 96 h. Potency, µM (doses to about 28.7 µM), for inactives: at the top dose activity change, negative = inhibition, most hits filed as inhibitors. actives 6.9% (n = 320,000); further: potency means the concentration at half of the fitted maximal effect; on the % scale 0 is the no-effect control and ±100 the full control effect
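Plates of compound plus infected erythrocytes (2% hematocrit, 0.05% parasitemia final) incubate 96 hours, 37 C, 5% CO2. Detection reagent added; reduced luminescence from the parasites' luciferase reporter flags inhibition.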
Pf growth 48h: inhibits P. falciparum growth in the first generation, 48 h; P. falciparum luciferase growth in erythrocytes, 48 h; Potency, µM (series often up to 28.7 µM), for the others: top-dose activity change, negative = inhibition, most hits filed as inhibitors; actives 5.9% (n = 310,000); AID 504832; further: potency means the concentration at half of the fitted maximal effect; on the % scale 0 is the no-effect control and ±100 the full control effect
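Here the parasites carry a stable luciferase gene and grow inside erythrocytes in Albumax-based RPMI medium with compound for one erythrocytic cycle. Activity is scored as loss of luminescent signal.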
Cycloheximide cs: counter-screen hit for Shiga toxin inhibitors, cycloheximide | cell reporter, cycloheximide protein synthesis inhibition counterscreen | max response, % | actives 12% (n = 300,000) | AID 2314; in the data active means max response mostly above about 13%, no sharp cut-off; inactive means mostly below about 14%; further: read at 38.3 µM for the half of the compounds with a filed dose; 0% is about no effect
Shiga inhibitor: Shiga toxin inhibition | Vero cells, Shiga toxin protein synthesis inhibition reporter | inhibition, % at 38.7 µM | actives 9.2% (n = 290,000) | AID 2315; in the data active means inhibition mostly above about 28%, no sharp cut-off; inactive means mostly below about 43%; further: 0% is about no effect
AMA1-RON2 inh: AMA1-RON2 (P. falciparum) interaction inhibition; AlphaScreen AMA1-biotinylated RON2 peptide binding; Potency, µM (highest dose often 58.2 µM), without a hit: at the highest dose activity change, negative = inhibition, usual class: inhibitors; actives 0.2% (n = 360,000);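 further: potency means the concentration at half of the fitted maximal effect; 0% = vehicle wells and -100% = peptide control; nearly all actives have a fitted effect of over 45% in size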
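AMA1 (3D7) with his tag at 25 nM final met compounds first, then biotinylated RON2 peptide at 25 nM; detection used donor plus acceptor beads, 10 µg/mL apiece, read by AlphaScreen after 30 min at room temperature.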
SARS PLpro yeast: inhibitors of SARS-CoV papain-like protease in yeast; AID 485353; Potency, µM (titrated, usually from 32.9 µM), inactives show top-dose activity, positive = growth rescue, usual class: activators; actives 0.19% (n = 330,000); S. cerevisiae expressing SARS-CoV PLpro, growth rescue; calls by dose curve; further: potency means the concentration at half of the fitted maximal effect; 0% is about no effect; nearly all actives have a fitted effect of over 55% in size
Numbers without * were called inactive; ? = inconclusive; . = not tested or not shown; [ ] = remark or other dose. Unless noted, the call rests on the fitted dose curve; in most records, active means well fitted curve in the direction sought with a large enough effect; inconclusive means small, poorly fitted or top-dose-only effect, or another doubt; inactive means no such curve, though single readings can be large; an effect the other way counts as inactive or inconclusive.

SMILES | Pf growth 96h | Pf growth 48h | Cycloheximide cs | Shiga inhibitor | AMA1-RON2 inh | SARS PLpro yeast
Cc1ccc(C)c(C(=O)N(C)CC(=O)Nc2ccccc2C(F)(F)F)c1 | -1% | 4% | 12 | 22 | 9% | 2%
O=C(O)c1ccccc1/C=N/NC(=S)NC1CCCCC1 | -8% | 10% | -2 | -2 | 120% | -1%
CCOC(=O)C1=C(c2ccccc2)NC(N)=NC1c1ccc(OCc2ccc(C(=O)OC)cc2)cc1 (centres undefined) | 7.4µM* | 4.7µM* | -2 | 2 | -16% | 0%
Cc1ccc(CNC(=O)CSc2nc3ccsc3c(=O)n2Cc2ccccn2)cc1 | -6% | 46% | 1 | 22 | 20% | -1%
CC(C)c1ccc(-c2nnc(SCC(=O)NC3CC3)n2C)cc1 | 0% | 55% | 13* | 37* | 4% | 6%
CCOC(=O)c1ccc(NC(=O)c2cn(-c3ccccc3)nc2-c2ccncc2)cc1 | 0% | 4.1µM* | -3 | -2 | 7% | -10%
COc1ccc(OCc2cc(C(=O)N[C@H]3CCCCNC3=O)no2)c(Cl)c1 | -24% | 40% | 49* | 58* | 2% | -4%
NNC(=O)CN1C(c2cccc(Cl)c2)=Nc2ccc(Br)cc2C1c1ccccc1 (centres undefined) | 90% | 1.9µM* | -6 | -14 | 28% | -6%
CCCOc1ccccc1-n1sc2c(c1=S)-c1cc(OC)cc3c1N(C(=O)C3=O)C2(C)C | ? | . | 4 | -11 | 2.8µM* | -3%
CCn1c(COc2ccccc2)nnc1SCC(=O)NC1CCCCC1 | -16% | 2.9µM* | 5 | 23 | -1% | -1%
O=C(NCCCCO)c1ccc2c3c(cccc13)CC2 | ? | 5% | 2 | 14 | -12% | -1%
COc1ccc2[nH]c3c(c2c1)CCN1C(=O)C(CC(=O)NCCC2=CCCCC2)C[C@H](C(=O)N2CCCCC2)[C@@]31C (some centres undefined) | . | . | . | . | 14% | -12%
O=C(Nc1ccc(F)cc1)c1nc(S(=O)(=O)Cc2ccccc2)ncc1Cl | 54% | 6% | 6 | 11 | 7% | -9%
COc1ccc(CCNC(=S)Nc2ccccc2)cc1 | ? | 10µM* | 15 | 3 | -5% | -1%
O=C(Nc1ccc(N=Nc2ccccc2)c(NC(=O)C2CCCO2)c1)C1CCCO1 (centres undefined) | ? | -17% | -5 | -9 | ? | -8%
Cc1cc(NC(=O)CCN2C(=O)C3C4C=CC(C4)C3C2=O)ccc1Br (centres undefined) | 0% | 9% | 23* | 52 | 4% | -4%
Cc1cccc(C(=O)Nc2ccc(NC(=O)CN3CCOCC3)cc2)c1 | 41% | 47% | -2 | 6 | -6% | -1%
CC1=CN2C(=N)/C(=C/c3ccc(C)o3)C(=O)N=C2S1 | 27% | 80% | 24* | 53* | -7% | -37%
N#C/C(=C\c1ccc(N2CCOCC2)o1)c1nc2ccccc2[nH]1 | 56% | 62% | 49* | 121* | 12% | -8%
CCOC(=O)CC(=O)CSc1ccc2nnc(-c3ccc(F)cc3)n2n1 | . | ? | -5 | 8 | 3% | 5%
CC(NC(=O)COC(=O)C1CCN(c2ccc(C(F)(F)F)cn2)CC1)c1ccc(Br)cc1 (centres undefined) | -9% | 1% | 1 | -12 | 12% | -1%
O=C(Nc1ccc2[nH]ncc2c1)c1ccccc1Cl | ? | 130% | 16* | 22 | -2% | -2%
c1coc(-c2nc(-c3ccco3)c(-c3ccco3)nc2-c2ccco2)c1 | 103% | -20% | 0 | -2 | 9.5µM* | 7%
Clc1ccc(-c2nnc(CSc3nnc(-c4cccs4)n3Cc3ccccc3)o2)cc1 | ? | ? | -5 | -18 | -3% | -16%
CC(O)CNCc1ccccc1C(F)(F)F (centres undefined) | 2% | 3% | 1 | 21 | -4% | 3%
SMILES | Pf growth 96h | Pf growth 48h | Cycloheximide cs | Shiga inhibitor | AMA1-RON2 inh | SARS PLpro yeast
Cc1cccc(NC(=O)/C(C#N)=C/c2cn(CC(=O)NCc3ccco3)c3ccccc23)c1 | 22% | 20% | -6 | -11 | 0% | 2%
NC(=O)c1ccc(-c2nc(-c3ccc4c(c3)OCO4)c(-c3ccccn3)[nH]2)cc1 | . | . | -6 | -6 | . | .
Cc1cccn2cc(-c3cc4ccccc4oc3=O)nc12 | ? | 264% | 53* | 111* | 24% | -1%
CN(Cc1ccccc1)C(=O)c1ccc2c(c1)OCO2 | ? | 16% | 15* | 16 | 2% | 22%
COc1ccccc1-c1cc(C(=O)N/N=C/c2sccc2C)c2ccccc2n1 | 1.9µM* | 1.9µM* | -2 | -12 | -2% | 1%
S=C(NCC1CCCO1)NC1CCCCC1 (centres undefined) | 2% | 19% | 7 | -2 | -1% | 0%
CC(=O)c1cnc2c(-c3ccc(Cl)cc3)c(C)nn2c1C | 59% | -9% | 3 | 13 | 6% | -16%
COc1ccc2oc(C(=O)Nc3ccccn3)c(C)c2c1 | 0% | 116% | 57* | 66* | -7% | -8%
CCOC(=O)/C(C#N)=C/Nc1ccccc1OC(F)(F)F | 44% | -2% | -1 | -3 | -3% | 0%
CCN(Cc1ccncc1)C(=O)c1cc(COc2c(F)cccc2F)on1 | 10µM* | 5% | 9 | -3 | -2% | 0%
CCCCCCN(C(=O)CCCCCN1C(=O)NC(c2ccc(-c3ccccc3)cc2)C(C(=O)OCc2ccccc2)=C1C)C(C(=O)NCCCC)c1ccc(O)cc1 (centres undefined) | 2.1µM* | ? | -2 | -9 | . | 10%
OCCn1c(-c2ccc3c(c2)OCO3)csc1=Nc1ccccc1 | 4% | -7% | 37* | 46* | ? | -6%
O=C(NCCCN1CCCC1)Nc1ccc(F)cc1 | -22% | 20% | 0 | -2 | -2% | 0%
CC1CCN(c2nc3ccc(C(=O)NCCCN4CCCCC4C)cc3s2)CC1 (centres undefined) | 3% | -10% | 29* | 34* | -7% | 0%
CSCCC(NC(=O)c1ccccc1Br)C(=O)NCC(C)(C)N1CCOCC1 (centres undefined) | -13% | -22% | . | . | 3% | 6%
COc1ccccc1N1C(=O)CC(N(O)c2ccccc2)C1=O (centres undefined) | 35% | 11% | -1 | 2 | 5% | 1%
c1ccc(Cc2nn3c(C4COc5ccccc5O4)nnc3s2)cc1 (centres undefined) | . | -8% | 33* | 72* | 18% | 28%
Cc1ccc(Nc2nc(Cl)nc(N(C)C#N)n2)cc1 | 7.4µM* | 18% | -4 | -4 | 0% | -6%
Cc1cc(N/N=C/c2ccccc2O)c2ccccc2n1 | ? | 0.52µM* | 26* | 45 | -18% | 4%
COc1ccc(OC)c(N(CC(=O)N2CCCC2)S(=O)(=O)c2ccc(OC)c(OC)c2)c1 | . | ? | -2 | 5 | 13% | 3%
OC1(c2cccc(C(F)(F)F)c2)CCN(CCN2CCCCC2)CC1 | 51% | ? | -3 | -5 | -4% | -11%
CCOC(=O)N1C/C(=C\c2ccccc2)C(=O)/C(=C/c2ccccc2)C1 | ? | 4.7µM* | 41* | 24* | -5% | -1%
COc1cccc(NC(=O)N(C)C[C@@H]2OCc3cnnn3CCCC(=O)N([C@H](C)CO)C[C@@H]2C)c1 | . | . | . | . | 6% | .
